Test results as given in PubChem BioAssay AID588458 (Sanford-Burnham Center for Chemical Genomics, 2011).
About 3,000 (0.83%) of roughly 360,000 compounds were called active. The full list was thinned out, with actives kept by preference. Unmarked numbers belong to inactive results. Rule as the data show it: active = inhibition above about 50%; inactive = the rest.

These compounds were tested against DNA (cytosine-5)-methyltransferase 1 (Homo sapiens) (UniProt P26358) (assay: inhibition of DNA methyltransferase DNMT1 – biochemical, molecular beacon, fluorescence, HinP1I cleavage, uHTS, primary screen (AID 588458)). Conditions: at 10 µM, stronger effect = higher value.
Sequence of DNA (cytosine-5)-methyltransferase 1 (Homo sapiens) (P26358 504-1616 limits assumed): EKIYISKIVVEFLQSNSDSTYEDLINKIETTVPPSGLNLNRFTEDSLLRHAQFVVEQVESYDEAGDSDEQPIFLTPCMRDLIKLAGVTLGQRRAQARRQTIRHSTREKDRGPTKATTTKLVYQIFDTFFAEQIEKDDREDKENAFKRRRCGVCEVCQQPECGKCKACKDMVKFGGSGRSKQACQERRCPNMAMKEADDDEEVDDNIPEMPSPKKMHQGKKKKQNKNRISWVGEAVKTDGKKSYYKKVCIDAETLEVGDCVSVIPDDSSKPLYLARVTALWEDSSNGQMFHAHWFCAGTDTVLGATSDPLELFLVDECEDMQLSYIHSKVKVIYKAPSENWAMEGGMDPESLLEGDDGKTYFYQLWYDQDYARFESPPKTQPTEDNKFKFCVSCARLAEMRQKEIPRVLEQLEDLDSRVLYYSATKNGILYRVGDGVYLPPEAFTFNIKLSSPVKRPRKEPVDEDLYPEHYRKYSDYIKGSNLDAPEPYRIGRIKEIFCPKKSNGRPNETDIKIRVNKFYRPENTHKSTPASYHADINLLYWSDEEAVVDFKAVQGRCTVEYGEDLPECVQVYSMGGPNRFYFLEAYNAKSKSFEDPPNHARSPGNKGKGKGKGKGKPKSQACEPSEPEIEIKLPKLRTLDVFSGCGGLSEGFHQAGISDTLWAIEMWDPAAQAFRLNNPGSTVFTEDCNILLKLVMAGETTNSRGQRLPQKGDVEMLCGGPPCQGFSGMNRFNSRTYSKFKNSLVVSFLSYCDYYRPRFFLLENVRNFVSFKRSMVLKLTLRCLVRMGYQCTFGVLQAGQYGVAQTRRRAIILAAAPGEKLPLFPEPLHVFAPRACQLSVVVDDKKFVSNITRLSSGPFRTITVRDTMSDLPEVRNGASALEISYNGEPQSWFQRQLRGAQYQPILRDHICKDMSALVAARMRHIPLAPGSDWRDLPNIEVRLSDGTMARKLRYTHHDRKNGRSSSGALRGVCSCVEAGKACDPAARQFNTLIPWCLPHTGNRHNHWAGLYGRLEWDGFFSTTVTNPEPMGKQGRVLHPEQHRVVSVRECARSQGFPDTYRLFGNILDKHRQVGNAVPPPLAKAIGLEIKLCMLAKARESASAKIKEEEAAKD

Row | Structure (SMILES) | inhibition (reported as % activation of signal)
1 | CC(=O)N/C(=N/c1nc(C)cc(C)n1)Nc1ccc(F)cc1F | 0.05%
2 | O=C(Nc1nnc(C2COc3ccccc3O2)o1)c1ccc(F)cc1 (stereo unspecified) | 2.41%
3 | O=C(COC(=O)C1CCCCC1)Nc1ccc([N+](=O)[O-])cc1 | -1.74%
4 | FC(F)(F)c1ccc(-c2cccc3c2C2CC3CCN2Cc2ccccc2)cc1 (stereo unspecified) | 5.02%
5 | COc1cc(CC(=O)N2CCC(n3nccc3NC(=O)C3CC3)CC2)cc(OC)c1OC | 0.88%
6 | COc1ccc(S(=O)(=O)N2CCC(C(=O)OCC(=O)c3ccccc3)CC2)cc1[N+](=O)[O-] | 6.89%
7 | CCOC(=O)c1c(NC(=O)CSc2nccc(=O)[nH]2)sc(C)c1C | 0.32%
8 | COC(=O)CC(=O)N1CCN(c2ccc(Cl)c(Cl)c2)CC1 | -1.96%
9 | Oc1c(C(c2ccco2)N2CCC3(CC2)OCCO3)sc2ncnn12 (stereo unspecified) | 84.4% (active)
10 | Cc1ccc(-c2cc(C(=O)NCc3cn(C)nc3C)c3cc(Br)ccc3n2)cc1 | 54.2% (active)
11 | CC(NC(=O)COc1ccc(-c2ccccc2)cc1)C1CCCO1 (stereo unspecified) | -1.92%
12 | O=C(CCSCCc1ccccn1)Nc1nccs1 | -3.62%
13 | CCCCN1C(=O)/C(=C/C=C2/C=Cc3ccccc3N2CC)SC1=S | 3.13%
14 | CCOC(=O)N1CC=C2C(C#N)=C(N)C(C#N)(C#N)[C@H](c3cccs3)[C@H]2C1 | 70.4% (active)
15 | Cc1cc(NC(=O)C(C)SCC(=O)Nc2cccc(S(=O)(=O)N3CCCCCC3)c2)no1 (stereo unspecified) | 3.04%
16 | CC(Sc1cccc[n+]1[O-])C(=O)Nc1cccc(S(=O)(=O)N2CCOCC2)c1 (stereo unspecified) | 1.02%
17 | COc1ccc(C)cc1N(C(=O)Cn1nnc(-c2ccc(C)o2)n1)C(C(=O)NC1CCCC1)c1ccncc1 (stereo unspecified) | 0.4%
18 | Cc1ccc(C(=O)NNC(=O)CSc2nnc3ccccn23)cc1 | -3.3%
19 | CC(=O)N/C(=C/c1ccc(OC(F)F)cc1)C(=O)O | -1.65%
20 | CCOC(=O)C1=C(O)/C(=C/c2ccc(OCC(=O)Nc3ccc(C)cc3)cc2)N=C1C | 26.9%
21 | COc1ccc(NC(=O)Cn2c(-c3ccc(OC)cc3)cn(-c3ccc(C)cc3)c2=O)cc1 | -10.9%

Row | Structure (SMILES) | inhibition (reported as % activation of signal)
22 | O=C(Nc1ccnn1C1CCN(Cc2cccc(OCCO)c2)CC1)C1CCCC1 | -0.78%
23 | CC(=O)Nc1ccc(NC(=O)CCCNC(=O)c2ccc(Cl)cc2)cc1 | -1.09%
24 | CCOC(=O)c1c(NC(=S)NC(=O)/C=C/c2cccs2)sc(C)c1C | 58.9% (active)
25 | NC(=O)CCC(NS(=O)(=O)c1ccc(Cl)cc1)C(=O)NCc1ccccc1Cl (stereo unspecified) | 4.11%
26 | CCOc1cc(CN2CCCC(CO)(Cc3ccc(F)cc3F)C2)ccc1OC (stereo unspecified) | 60.8% (active)
27 | COc1ccc(Cl)cc1NC(=O)COC(=O)c1ccc(Br)o1 | -6%
28 | COc1cc(C2C3=C(CCCC3=O)OC3=C2C(=O)CCC3)ccc1OCC(=O)Nc1ccccc1 | -1.83%
29 | O=C(c1ccc(Cl)cc1)n1cnc2ccccc21 | 8.27%
30 | CCNC(=O)C1CCCN(C(=O)c2ccc(OC)cc2OC)CC1 (stereo unspecified) | -0.58%
31 | Cc1ccc(C)c(-c2nnc(NC(=O)CS(=O)(=O)c3ccccc3)o2)c1 | 2.2%
32 | O=c1cc(CN2CCCCCCC2)c2c(ccc3ccccc32)o1 | -0.34%
33 | OCC[C@H]1C[C@H](O)[C@@H](O)[C@]2(CCCCO2)O1 | 5.49%
34 | CCN(CC)C(=O)CSc1nnc(-c2ccc(S(=O)(=O)NCc3ccccc3Cl)cc2)o1 | 4.4%
35 | CCC(=O)N1CCCC1(C)C(=O)Nc1ccc2c(c1)CCN2C(C)=O (stereo unspecified) | -1.12%
36 | COc1ccccc1CNS(=O)(=O)c1c(C)[nH]c(C)c1C(=O)N1CCCCC1 | 2.18%
37 | Cc1ccn2c(=O)nc(SCC(=O)NCc3ccc(F)cc3)nc2c1 | -6.32%
38 | c1ccc2cc3[nH]c(CN4CCCCC4)nc3cc2c1 | 83.2% (active)
39 | O=C(Nc1nonc1-c1ccc(Cl)cc1)c1ccco1 | 9.05%
40 | CCCCCCc1cc2cc(-c3nnc(-c4ccccc4)o3)c(=O)oc2cc1O | 88.6% (active)
41 | Cc1cc(NC(=O)CN2C(=O)NC(CC(C)C)C2=O)no1 (stereo unspecified) | 3.08%
42 | O=[N+]([O-])c1cc(S(=O)(=O)Nc2cccc(Cl)c2)ccc1N=Nc1c(O)[nH]c2ccccc12 | 56.3% (active)

Row | Structure (SMILES) | inhibition (reported as % activation of signal)
43 | CC(=O)Nc1ccc(Sc2ccccc2C(=O)N2CCCC2)cn1 | -0.06%
44 | COc1cc(OC)cc(-c2sc3ccc(OC)cc3c2-c2ccc3cc[nH]c3c2)c1 | -17.8%
45 | CC1(C(=O)NS(=O)(=O)c2ccccc2)CCN1C(=O)C/C=C/c1ccccc1 (stereo unspecified) | 84.5% (active)
46 | Cc1noc(C)c1CSCC(=O)N(CCC(C)C)c1c(N)n(Cc2ccccc2)c(=O)[nH]c1=O | -0.4%
47 | C=CCCC(=O)Nc1nc(C)c(-c2csc(Nc3ccc(Cl)cc3)n2)s1 | -14.7%
48 | C=CCn1c(=NC(=O)c2cccs2)sc2cc(NC(C)=O)ccc21 | 27%
49 | Cc1nc2sc(C(c3ccco3)N3CCC4(CC3)OCCO4)c(O)n2n1 (stereo unspecified) | -3.42%
50 | CCCOc1ccc2c3c(c(=O)oc2c1OCCC)CCC3 | 5.15%
51 | COc1ccc2[nH]c3nc(SCC(=O)NC4CC4)nnc3c2c1 | 2.16%
52 | CCOc1ccc(NC(=O)CSc2ncnc3c2sc2ccccc23)cc1 | 11.2%
53 | Cc1ccc(S(=O)(=O)CCC(=O)OCC(=O)NCCc2ccc(S(N)(=O)=O)cc2)cc1 | -1.16%
54 | O=C(COC(=O)Cn1cnc2ccccc21)Nc1cccc2c1C(=O)c1ccccc1C2=O | 27.5%
55 | CC(=O)Nc1ccccc1Sc1ccc2c3c(cccc13)C(=O)N(c1ccc(C)cc1)C2=O | 73.9% (active)
56 | Cc1ccc(CN2CC(N3CCC(Cc4ccccc4)CC3)CS2(=O)=O)cc1 (stereo unspecified) | -0.65%
57 | CN(C)S(=O)(=O)N1CCN(c2ccc([N+](=O)[O-])cc2)CC1 | -0.57%
58 | COc1ccccc1C(CNC(=O)c1cccc(NS(=O)(=O)c2ccc(Br)cc2)c1)N(C)C (stereo unspecified) | 2.12%
59 | O=C1CCCC(O)=C1C=NCCc1ccccc1 | 60.8% (active)
60 | O=C(COC(=O)/C=C/c1cccc(Cl)c1)NCCc1ccccc1 | -1.37%
61 | COC(=O)CN1C(=O)N/C(=C/c2ccc(OC)c(C)c2OC)C1=O | 0.3%
